We go through five compounds from PubChem BioAssay.

The structures appear in SMILES notation. Activity calls are given as the source filed them. Unless noted, how the calls were made is not given here.

Experiment [1] in a line: compounds binding Alexa647 anti-His antibody – biochemical, small-molecule microarray, 635 nm fluorescence, artefact control for SMM control protein annotation, primary screen (AID 1128).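 Further: score merges feature fluorescence with signal-to-noise for each printed compound spot.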 The following applies: higher = more signal.
In experiment [2] the test system is Human papillomavirus type 1a E7 protein (residues 1-88). As to the kind of experiment: HPV1a E7 small-molecule binders, primary screen, biochemical, small-molecule microarray, residues 1-88, 635 nm (AID 1129). The following applies: small-molecule microarray binding, fluorescence 635 nm; higher = more signal.
The target in experiment [3] is Focal adhesion kinase 1 (Homo sapiens) (UniProt Q05397). As to the kind of experiment: PTK2 protein binding on printed compound slides – biochemical, small-molecule microarray, 635/667 nm fluorescence, BSA, DTT, primary screen (AID 1130).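 Further: composite of spot emission at 667 nm and signal to noise over triplicate slides.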 The following applies: 635 nm fluorescence, higher = more signal.
Focal adhesion kinase 1 (Homo sapiens), sequence (Q05397 whole entry, looked up): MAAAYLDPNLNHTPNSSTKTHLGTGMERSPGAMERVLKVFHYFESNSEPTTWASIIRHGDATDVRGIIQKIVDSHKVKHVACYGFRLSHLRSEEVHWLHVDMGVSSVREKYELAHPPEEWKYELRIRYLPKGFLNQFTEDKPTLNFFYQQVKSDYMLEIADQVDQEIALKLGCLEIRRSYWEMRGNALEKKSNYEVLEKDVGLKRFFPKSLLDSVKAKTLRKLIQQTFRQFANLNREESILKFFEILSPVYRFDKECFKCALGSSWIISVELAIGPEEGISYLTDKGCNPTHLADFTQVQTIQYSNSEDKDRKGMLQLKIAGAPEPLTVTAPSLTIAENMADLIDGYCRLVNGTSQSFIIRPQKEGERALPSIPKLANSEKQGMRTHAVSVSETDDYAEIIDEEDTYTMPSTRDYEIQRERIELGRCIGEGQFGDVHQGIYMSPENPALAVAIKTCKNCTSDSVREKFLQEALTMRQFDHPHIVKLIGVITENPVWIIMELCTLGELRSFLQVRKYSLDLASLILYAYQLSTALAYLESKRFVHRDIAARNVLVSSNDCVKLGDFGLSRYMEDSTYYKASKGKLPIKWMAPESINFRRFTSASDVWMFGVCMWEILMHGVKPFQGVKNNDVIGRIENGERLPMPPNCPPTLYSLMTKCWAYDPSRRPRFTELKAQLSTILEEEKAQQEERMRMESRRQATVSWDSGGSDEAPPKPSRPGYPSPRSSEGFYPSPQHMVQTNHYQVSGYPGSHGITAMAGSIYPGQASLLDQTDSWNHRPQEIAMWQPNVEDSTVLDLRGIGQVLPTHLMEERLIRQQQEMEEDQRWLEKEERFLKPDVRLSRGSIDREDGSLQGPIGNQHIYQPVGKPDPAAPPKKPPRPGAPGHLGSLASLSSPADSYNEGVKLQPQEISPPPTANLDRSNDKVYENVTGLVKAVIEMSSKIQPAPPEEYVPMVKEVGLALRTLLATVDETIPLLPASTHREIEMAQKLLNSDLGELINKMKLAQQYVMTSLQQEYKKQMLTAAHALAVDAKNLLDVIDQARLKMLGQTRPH
Experiment [4] deals with Fibrinogen (Alexa647-labelled). As to the kind of experiment: Alexa647-fibrinogen binding to printed small molecules – biochemical, small-molecule microarray, 635/667 nm fluorescence, artefact control for SMM control-protein annotation, profiling panel (AID 1131).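 Further: z-score merges 667 nm fluorescence with per-spot signal-to-noise over triplicate slides.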 The following applies: fibrinogen-A647 binding fluorescence, higher = more signal.
Experiment [5] has as its target Follistatin (Homo sapiens) (UniProt P19883). As to the kind of experiment: FST protein binding to printed compounds – biochemical, small-molecule microarray, 635/667 nm fluorescence, primary screen (AID 1132). The following applies: 635 nm fluorescence, higher = more signal.
Experiment [6] has as its target Fibroblast growth factor 2 (Homo sapiens) (UniProt P09038). As to the kind of experiment: basic fibroblast growth factor binding to printed compounds – biochemical, small-molecule microarray, 635/667 nm fluorescence, primary screen (AID 1133). The following applies: FGF2, fluorescence 635/667, higher = more signal.
Experiment [7] in a line: JC-1 mitochondrial potential readout, lung cancer cells – cell-based, A549, JC-1 fluorescence, basal, 24 h, 100 nL, profiling panel (AID 1138).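 Further: A549 lung adenocarcinoma cells under basal conditions with no added stimulus; test concentration not given here.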 The following applies: higher = more signal.
Experiment [8] deals with Lefty1. Put plainly: Lefty1 protein binding to printed compounds – biochemical, small-molecule microarray, 635/667 nm fluorescence, primary screen (AID 1139). The following applies: fluorescence 635/667, higher = more signal.
In experiment [9] the test system is wheat germ agglutinin (Triticum aestivum), Alexa647-labelled. Put plainly: Alexa647-WGA lectin binding to printed small molecules – biochemical, small-molecule microarray, 635/667 nm fluorescence, artefact control for SMM control-protein annotation, profiling panel (AID 1140).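 Further: score merges 667 nm feature emission with signal to noise over triplicate slides.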 The following applies: WGA-A647 binding, 635 nm fluorescence, higher = more signal.
For experiment [10], the target named is Luciferin 4-monooxygenase (Photinus pyralis) (UniProt P08659). As to the kind of experiment: inhibition of purified Photinus pyralis luciferase – biochemical, luminescence, purified enzyme, 2006 set, primary screen (AID 1141).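 Further: cell-free assay with purified firefly luciferase at 100 ng per well in PBS; test concentration not given here.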 The following applies: purified firefly luciferase, SteadyGlo luminescence, 30 min; higher = more signal, called active from +8 up or from −8 down.
Luciferin 4-monooxygenase (Photinus pyralis), sequence (P08659 whole entry, looked up): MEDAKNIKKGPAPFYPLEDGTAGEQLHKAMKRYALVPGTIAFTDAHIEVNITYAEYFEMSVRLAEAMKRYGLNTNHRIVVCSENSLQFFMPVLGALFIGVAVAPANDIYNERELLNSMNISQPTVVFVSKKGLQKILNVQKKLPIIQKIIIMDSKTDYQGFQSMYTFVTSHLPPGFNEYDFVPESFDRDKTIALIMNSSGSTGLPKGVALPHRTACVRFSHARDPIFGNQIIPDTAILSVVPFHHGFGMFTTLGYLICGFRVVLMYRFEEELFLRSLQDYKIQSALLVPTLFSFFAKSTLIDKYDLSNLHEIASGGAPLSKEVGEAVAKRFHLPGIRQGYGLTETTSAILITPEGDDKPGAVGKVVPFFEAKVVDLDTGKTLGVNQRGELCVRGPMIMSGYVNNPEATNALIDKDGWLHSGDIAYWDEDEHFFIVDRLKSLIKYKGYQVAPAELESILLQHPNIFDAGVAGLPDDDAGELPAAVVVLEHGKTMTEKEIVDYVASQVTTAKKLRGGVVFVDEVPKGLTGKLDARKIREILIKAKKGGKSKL

Experiment [11] relates to Wnt5a (protein binding on small-molecule microarray). As to the kind of experiment: small molecules binding Wnt5a protein – biophysical, small-molecule microarray, 635/667 nm fluorescence, primary screen (AID 1142).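 Further: fluorescence read at 667 nm with signal to noise per printed feature.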 The following applies: 635 nm fluorescence, higher = more signal.
Experiment [12] can be described thus: ATP-based viability of Huh7 replicon cells – cell-based, CellTiter-Glo luminescence, basal, 48 h, cytotoxicity control for HCV replication inhibitor project, primary screen (AID 1143).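 Further: Huh7 hepatoma cells carrying a hepatitis C replication reporter with no stimulus; test concentration not given here.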 The following applies: higher = more signal, called active from +8 up or from −8 down. On the technique in general: Replicon systems follow genome replication, usually without infectious particles.

Experiment [13] is described as follows: Pseudomonas biofilm growth suppression – PAO1 strain, BacTiter-Glo luminescence, LB-PBS, primary screen (AID 1144). The following applies: P. aeruginosa PAO1 biofilm, 12 h, higher = more signal.
A short description of experiment [14]: basal CRE-LacZ reporter activity in PC12 – cell-based, unstimulated, primary screen (AID 1145). The following applies: no forskolin, luminescence, 4.5 h, higher = more signal, called active from +8 up or from −8 down.
The nature of experiment [15]: forskolin-driven CRE-LacZ activity in PC12 – cell-based, CRE-LacZ reporter, forskolin-stimulated, primary screen (AID 1146).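 Further: PC12 cells with 6xCRE LacZ reporter stimulated by forskolin 10 µM; beta-galactosidase reporter signal reflecting CREB driven transcription.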 The following applies: luminescence, 4.5 h, higher = more signal, called active from +8 up or from −8 down.
The target of experiment [16] is Streptavidin (Streptomyces avidinii) (UniProt P22629). Put plainly: compounds binding control protein streptavidin – biophysical, small-molecule microarray, 635/667 nm fluorescence, artefact control for SMM compound annotation, primary screen (AID 1147).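 Further: signal reflects streptavidin binding to arrayed compounds as a control protein.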 The following applies: higher = more signal.
Streptavidin (Streptomyces avidinii), sequence (P22629 whole entry, looked up): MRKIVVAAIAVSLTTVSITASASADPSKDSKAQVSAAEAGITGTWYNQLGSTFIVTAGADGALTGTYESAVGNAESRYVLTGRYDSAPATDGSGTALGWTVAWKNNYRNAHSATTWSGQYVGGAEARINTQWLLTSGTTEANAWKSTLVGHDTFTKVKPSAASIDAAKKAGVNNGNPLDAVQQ
Experiment [17] in a line: probe aInhba binding on compound microarray – biochemical, small-molecule microarray, 635/667 nm fluorescence, primary screen (AID 1148).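 Further: score merges 667nm spot fluorescence with signal-to-noise for antibody binding to printed compounds.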 The following applies: higher = more signal.
Experiment [18] concerns the target Torsin-1A (Homo sapiens) (UniProt O14656). As to the kind of experiment: TOR1A wild-type binding on microarray – cell lysate, small-molecule microarray, lysate, 635/667 nm, primary screen (AID 1149). The following applies: COS7 hTOR1A-WT lysate, 635 nm fluorescence, higher = more signal.
For experiment [19] the target is unchanged. As to the kind of experiment: torsin A mutant lysate binding on microarrays – cell lysate, small-molecule microarray, COS7 lysate, 635/667 nm fluorescence, primary screen (AID 1150).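 Further: score pools 667 nm emission and signal to noise measuring lysate protein binding.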 The following applies: COS7 hTOR1A mutant lysate, 635 nm fluorescence, higher = more signal.
In experiment [20] the test system is Sonic hedgehog protein (Shh). Put plainly: Sonic hedgehog microarray binding compounds – biochemical, small-molecule microarray, 635/667 nm fluorescence, primary screen (AID 1151).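 Further: Shh protein binding to compounds spotted on small-molecule microarray slides; score combines spot fluorescence intensity with signal-to-noise across triplicate slides.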 The following applies: 635 nm fluorescence, higher = more signal.

Torsin-1A (Homo sapiens), sequence (O14656 whole entry, looked up): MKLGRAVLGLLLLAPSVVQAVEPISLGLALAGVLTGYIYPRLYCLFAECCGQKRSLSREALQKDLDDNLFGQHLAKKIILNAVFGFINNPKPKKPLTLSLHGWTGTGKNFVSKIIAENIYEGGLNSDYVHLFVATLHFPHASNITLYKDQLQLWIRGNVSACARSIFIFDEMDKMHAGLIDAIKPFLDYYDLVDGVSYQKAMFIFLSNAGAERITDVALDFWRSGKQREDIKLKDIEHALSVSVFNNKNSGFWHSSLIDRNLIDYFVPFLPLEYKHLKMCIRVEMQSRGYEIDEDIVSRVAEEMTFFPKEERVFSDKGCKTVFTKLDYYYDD
Fibroblast growth factor 2 (Homo sapiens), sequence (P09038 whole entry, looked up): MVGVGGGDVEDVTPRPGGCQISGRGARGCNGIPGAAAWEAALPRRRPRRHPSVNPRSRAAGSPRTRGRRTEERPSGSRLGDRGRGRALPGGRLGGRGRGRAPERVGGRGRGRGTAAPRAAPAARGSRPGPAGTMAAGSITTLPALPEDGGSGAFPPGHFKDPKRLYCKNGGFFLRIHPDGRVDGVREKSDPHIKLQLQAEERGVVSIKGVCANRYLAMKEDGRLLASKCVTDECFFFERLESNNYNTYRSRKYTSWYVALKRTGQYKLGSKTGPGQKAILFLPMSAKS
Follistatin (Homo sapiens), sequence (P19883 whole entry, looked up): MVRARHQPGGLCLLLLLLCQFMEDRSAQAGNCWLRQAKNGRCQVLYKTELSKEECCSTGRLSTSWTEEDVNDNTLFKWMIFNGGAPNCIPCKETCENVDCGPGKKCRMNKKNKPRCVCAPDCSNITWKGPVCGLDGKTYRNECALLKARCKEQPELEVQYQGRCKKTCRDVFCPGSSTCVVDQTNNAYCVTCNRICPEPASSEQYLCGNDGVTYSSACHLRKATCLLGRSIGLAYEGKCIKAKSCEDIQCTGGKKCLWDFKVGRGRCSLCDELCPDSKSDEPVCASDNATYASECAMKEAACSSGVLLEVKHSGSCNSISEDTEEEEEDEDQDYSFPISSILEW

For `CO[C@@H]1COC(=O)[C@@H](C)COC(=O)[C@@H](C)NC(=O)CC=C[C@@H]1C`, the composite z-score in experiment [1] is 0.548; in [2], -0.727; in experiment [3], -0.149; in experiment [4], -1.27; in experiment [5] it was 0.679; in experiment [6], 1.7. The composite z-score in experiment [8] is 1.43; in experiment [9] it was 0.224; in [11] it was 0.102; in [16], -0.457; in experiment [17], -0.246; in experiment [18] it was 1.65. In addition, the composite z-score in experiment [19] came out at 0.717; in experiment [20], 1.51. In addition, the z-score in experiment [7] is -1.24; in experiment [10], 0.138 (inactive); in experiment [12] it was -4.69 (inactive); in experiment [13], -2.01 (inactive); in [14], -0.129 (inactive); in experiment [15], -0.694 (inactive).
For the compound `CCOC(=O)NN=C1C[C@@H](O)[C@@H](O)[C@@H]2[C@@H]3C(=O)N(c4cccc(Oc5ccccc5)c4)C(=O)[C@@H]3CC[C@H]12`, the composite z-score in experiment [1] is 0.141; in experiment [2], 0.34; in [3], 0.0494; in experiment [4], 0.641; in [5] it was 0.519; in [6], 0.374. Moreover, the composite z-score is 0.365 in [8]; 0.01 in experiment [9]; 0.0643 in experiment [11]; 0.948 in experiment [16]; -0.129 in [17]; 0.933 in [18]. The composite z-score amounted to 0.0519 in experiment [19] and 0.206 in [20]. Besides, the z-score is 0.471 in [7]; -0.219 (inactive) in [10]; -1.16 (inactive) in [12]; -0.215 (inactive) in [13]; 0.523 (inactive) in [14]; 0.583 (inactive) in [15].
Consider `CCOC(=O)CCN1C(=O)[C@H]2[C@H]3[C@H](O)[C@H](O)CC(=NOCc4ccccc4)[C@H]3CC[C@H]2C1=O`, for which the composite z-score was 0.0669 in [1]; -0.469 in experiment [2]; -0.017 in [3]; 0.658 in experiment [4]; -0.851 in [5]; -0.772 in experiment [6]. Further, the composite z-score in [8] is -0.579; in experiment [9] it was 0.343; in experiment [11] it was 0.14; in experiment [16] it was 0.758; in experiment [17], 0.0805; in experiment [18], -0.296. For the same compound, the composite z-score in experiment [19] was -0.522; in experiment [20], -0.212. The z-score in experiment [7] is 0.229; in experiment [10] it was 0.563 (inactive); in [12], 0.223 (inactive); in experiment [13] it was 1.14 (inactive); in experiment [14], -0.295 (inactive); in experiment [15], -0.21 (inactive).
Regarding `CC(C)CON=C1C[C@@H](O)[C@@H](O)[C@@H]2[C@@H]3C(=O)N(C(C)(C)C)C(=O)[C@@H]3CC[C@H]12`, the composite z-score in [1] was 1.15; in experiment [2] it was -0.264; in experiment [3] it was -0.0405; in experiment [4], 0.0972; in [5], -0.924; in [6], -0.546. The composite z-score is -0.52 in experiment [8]; -0.0283 in experiment [9]; -0.147 in experiment [11]; -0.312 in [16]; -0.125 in experiment [17]; 0.324 in experiment [18]. In addition, the composite z-score in experiment [19] is 0.329; in experiment [20], -0.739. The z-score in experiment [7] was -0.125; in experiment [10], 0.473 (inactive); in [12], 0.419 (inactive); in [13], -0.208 (inactive); in [14] it was -0.116 (inactive); in [15] it was 0.366 (inactive).
On to `COC(=O)[C@@H]1CC[C@H](C)[C@@H](c2ccc(C)cc2)N1C(=O)c1ccc(C=NOC[C@@H](C)[C@H](OCc2ccccc2)C(C)C)cc1`, for which the composite z-score stood at 0.336 in [1]; 0.673 in [2]; 0.936 in [3]; 0.857 in experiment [4]; 0.915 in experiment [5]; 0.698 in experiment [6]. Further, the composite z-score in experiment [8] is 0.799; in experiment [9] it was 0.37; in [11], 0.156; in [16], 0.409; in experiment [17], -0.018; in [18], 0.0707. For the same compound, the composite z-score in [19] worked out at 0.537; in experiment [20], 1.28. Also, the z-score in experiment [7] is 1.26; in experiment [10], -1.46 (inactive); in experiment [12] it was -1.17 (inactive); in experiment [13], 0.978 (inactive); in [14], 6.15 (inactive); in experiment [15] it was -0.207 (inactive).
